Experimental findings from PubChem BioAssay AID720591 (Broad Institute, 2013) are described below.

Molecules are shown by their SMILES. Out of some 1,200 compounds screened, about 60 (5%) were called active. Inconclusive results (about 1%) are left out.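 Rule for the calls: active = Decreasing signal and fitted IC50 at most twice the top valid tested dose; inconclusive = Bad fit or a level curve showing 30 to 70% inhibition; inactive = the rest.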 Not all results are given here. Results with a measured potency or affinity are listed apart.

Chain of NAD-dependent protein deacylase sirtuin-5, mitochondrial (Homo sapiens) (Q9NXA8 whole entry, looked up): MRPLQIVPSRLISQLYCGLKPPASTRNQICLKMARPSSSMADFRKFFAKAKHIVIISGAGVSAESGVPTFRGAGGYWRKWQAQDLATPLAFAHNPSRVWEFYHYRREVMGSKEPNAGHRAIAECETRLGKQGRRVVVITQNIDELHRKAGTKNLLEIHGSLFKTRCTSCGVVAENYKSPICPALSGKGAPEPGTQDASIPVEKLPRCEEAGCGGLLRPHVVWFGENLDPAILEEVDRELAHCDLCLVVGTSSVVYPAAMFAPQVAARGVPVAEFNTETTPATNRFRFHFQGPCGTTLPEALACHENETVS

This assay concerns the target NAD-dependent protein deacylase sirtuin-5, mitochondrial (Homo sapiens) (UniProt Q9NXA8). As to the kind of experiment: sirtuin-5 deacylation blockers, concentration series – biochemical, fluorescence imaging, cherry-pick, set 5, dose response (AID 720591).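 Note: 0% = median of neutral control wells and -100% = median of positive control wells.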 The settings on record: Purified SirT5, succinyl-peptide AMC, trypsin-coupled fluorescence; series mostly up to 15 µM; activity change, negative = inhibition: at the top concentration.
`O=C(Nc1cccc(Br)c1)c1ccc(CSc2ccccc2)cc1`: the “activity change, negative = inhibition” value is -25.6% (inactive).

For the molecule `CN(C)C(=O)c1ccc(NC(=O)c2sccc2-c2ccccc2)cc1`, the “activity change, negative = inhibition” value was 12.8% (inactive).

Turning to `O=C(Cc1ccc(Cl)cc1)Nc1ccc(C(=O)N2CCCCC2)cc1`, the “activity change, negative = inhibition” value was -15.9% (inactive).

As for `O=C(Cc1ccc(Cl)cc1)Nc1ccc(CN2CCCCC2)cc1`, the “activity change, negative = inhibition” value is 4.66% (inactive).

For the molecule `C[C@@H](CSc1ccc(Br)cc1)CN1CC[C@H](NC(=O)OCc2ccccc2)CCC1=O`, the “activity change, negative = inhibition” value is 21.5% (inactive).

As for `Cc1cccc(C)c1NC(=O)CN(Cc1ccccc1)Cc1ccccc1`, the “activity change, negative = inhibition” value was 17.6% (inactive).

In the case of `CC(C)C(=O)Nc1cccc(COc2ccccc2CN(Cc2ccccc2)C(=O)OC(C)(C)C)c1`, the “activity change, negative = inhibition” value was -27.9% (inactive).

As to `Cc1ccc(CNC(=O)CCc2ccc(S(=O)(=O)NCC(C)C)cc2)cc1`, the “activity change, negative = inhibition” value is -24.4% (inactive).

`Cc1ccn2cc(CSc3ccccc3)nc2c1`: the “activity change, negative = inhibition” value is 6.69% (inactive).

In the case of `Clc1ccc(SCc2cn3ccccc3n2)cc1`, the “activity change, negative = inhibition” value was -21.3% (inactive).

With `Cc1cccc(COC[C@H](Cc2ccccc2)N2CCN(C(=O)c3cc(Cl)cc(Cl)c3)CCC2=O)c1`, the “activity change, negative = inhibition” value is -29.7% (inactive).

On to `CCOC(=O)C1(C)CCN1C(=O)c1cccc(Cl)c1` (stereo not drawn), for which the “activity change, negative = inhibition” value was -3.12% (inactive).

Turning to `COc1cc(OC)c(NS(=O)(=O)c2cc(C(=O)OCC(=O)NCC3CCCO3)ccc2OC)cc1Cl` (stereo not drawn), the “activity change, negative = inhibition” value was -26.7% (inactive).

As for `COc1cc(C(=O)N2CCNCC2)cc(OC)c1OC`, the “activity change, negative = inhibition” value was -4.5% (inactive).

For `COc1cc(C(=O)NCCN2CCN(C(=O)c3cc(OC)c(OC)c(OC)c3)CC2)cc(OC)c1OC`, the “activity change, negative = inhibition” value is 3.49% (inactive).

As for `CCN(C(=O)COC(=O)CNC(=O)c1ccccc1C)C1=CCCCC1`, the “activity change, negative = inhibition” value was 22.5% (inactive).

As for `COc1ccc(-n2c(SCC(N)=O)nnc2-c2ccco2)cc1`, the “activity change, negative = inhibition” value is -23.9% (inactive).

With `CNC(=O)CSc1nnc(-c2ccco2)n1-c1cccc(OC)c1`, the “activity change, negative = inhibition” value was 0.832% (inactive).

As for `COc1ccc(-c2cccc(C3CC=CC4C3C(=O)N(Cc3ccccc3)C4c3ccc(C(F)(F)F)cc3)c2)cc1` (stereo not drawn), the “activity change, negative = inhibition” value is 23.6% (inactive).

For the molecule `CC(=O)N1N=C(c2cccc(NS(C)(=O)=O)c2)CC1c1cccs1` (stereo not drawn), the “activity change, negative = inhibition” value was -25.8% (inactive).

With `COC(=O)c1ccc(C)c(NC(=O)CSc2sc3c(O)cc(=O)[nH]c3c2C#N)c1`, the “activity change, negative = inhibition” value is -17% (inactive).

Turning to `CSc1nsc(SCC(=O)Nc2ccc(Cl)c(C(=O)O)c2)n1`, the “activity change, negative = inhibition” value is -17.9% (inactive).

Regarding `CCCCc1c(-c2ccccc2F)ncn1CCc1ccccc1OC`, the “activity change, negative = inhibition” value is 13.7% (inactive).

Take `C[C@H](NC(=O)OCc1ccccc1)C(=O)NNC(=O)[C@H](C)NC(=O)OCc1ccccc1`: the “activity change, negative = inhibition” value was -29.1% (inactive).

As to `CC(C)c1ccc(NC2CCCN(C(=O)CC3CCCC3)C2)cc1` (stereo not drawn), the “activity change, negative = inhibition” value is 20.8% (inactive).

As to `Cc1ccsc1C(=O)NNC(=O)CCN1CCN(c2ccccc2)CC1`, the “activity change, negative = inhibition” value is -24.2% (inactive).

Regarding `Cc1sc(NC(=O)Cn2[nH]c(=O)c3ccccc3c2=O)nc1-c1ccccc1`, the “activity change, negative = inhibition” value was -2.7% (inactive).

In the case of `Cc1ccc(-c2csc(NC(=O)Cn3[nH]c(=O)c4ccccc4c3=O)n2)cc1`, the “activity change, negative = inhibition” value was -13.9% (inactive).

With `CCN(c1ccccc1)S(=O)(=O)c1ccc2[nH]c(=O)[nH]c2c1`, the “activity change, negative = inhibition” value was 5.81% (inactive).

Consider `Cc1cc(C)c(OCC(=O)NCC(C)(C)N2CCOCC2)c(C)c1`, for which the “activity change, negative = inhibition” value is -12.2% (inactive).

For the molecule `Cc1ccc2cc(CN(Cc3ccc(F)cc3)Cc3nnnn3C3CCCC3)c(=O)[nH]c2c1`, the “activity change, negative = inhibition” value was 6.37% (inactive).

As for `Cn1cc(Br)c(C(=O)Nc2c(F)c(F)c(F)c(F)c2F)n1`, the “activity change, negative = inhibition” value is -22.1% (inactive).

Regarding `CN(C)CCNC(=O)c1cccc(S(=O)(=O)Nc2ccccc2F)c1`, the “activity change, negative = inhibition” value was 14% (inactive).

Consider `COc1ccc(OCC(=O)Nc2ccc(NC(=O)c3cccs3)cc2)cc1`, for which the “activity change, negative = inhibition” value is -14.9% (inactive).

Consider `CCN(CC(=O)Nc1ccc(NC(C)=O)cc1)C(=O)c1ccc(COc2ccc(C(C)(C)C)cc2)cc1`, for which the “activity change, negative = inhibition” value is -1.48% (inactive).

For `Cc1ccc(C(C(=O)NC2CCCC2)N(Cc2ccco2)C(=O)CCC(=O)Nc2cc(C)on2)cc1` (stereo not drawn), the “activity change, negative = inhibition” value is -17% (inactive).

On to `Cc1ccccc1OCC(O)CN1CCN(CC(O)COc2ccccc2C)CC1` (stereo not drawn), for which the “activity change, negative = inhibition” value was 8.37% (inactive).

As for `CCOC(=O)C1CCc2c(ccc3ccccc23)N1CCC#N` (stereo not drawn), the “activity change, negative = inhibition” value was 12.2% (inactive).

As for `CC(C)(C)Cc1nnc(NC(=O)Cc2cccs2)s1`, the “activity change, negative = inhibition” value was 14.6% (inactive).

For the molecule `CN(C)CCCNC(=O)c1cc(C(=O)c2ccccc2F)c[nH]1`, the “activity change, negative = inhibition” value was 1.08% (inactive).

With `COc1ccc(C(=O)OCCN2CCCCC2)cc1`, the “activity change, negative = inhibition” value was -12% (inactive).

Take `CCC(C)(C)NC(=O)C(c1ccc(OC)cc1)N(Cc1ccco1)C(=O)CCC(=O)Nc1cc(C)on1` (stereo not drawn): the “activity change, negative = inhibition” value was -28.7% (inactive).

Turning to `Cc1ccc(C(C(=O)NC(C)(C)C)N(Cc2ccco2)C(=O)CCC(=O)Nc2ccccn2)cc1` (stereo not drawn), the “activity change, negative = inhibition” value was -11.8% (inactive).

With `COc1ccc([C@H]2N[C@]3(CCCN(Cc4cccn4C)C3=O)[C@H]3C(=O)N(C)C(=O)[C@@H]23)cc1`, the “activity change, negative = inhibition” value was 1.22% (inactive).

For `C=CCn1c(SCC(=O)c2ccc(O)c(O)c2)nnc1-c1ccc(C)cc1`, the “activity change, negative = inhibition” value is -23.6% (inactive).

As to `COc1ccc(C)cc1N(C)C(=O)Cc1c(C(=O)O)n(C)c2ccccc12`, the “activity change, negative = inhibition” value is -31.2% (inactive).

As for `COc1ccccc1NC(=O)CNc1ccc(F)c(Cl)c1`, the “activity change, negative = inhibition” value was 0.52% (inactive).

Take `CC1CN(CCOc2ccccc2-c2ccccc2)CC(C)O1` (stereo not drawn): the “activity change, negative = inhibition” value is -17.6% (inactive).

Regarding `CCc1ccc(N(C(=O)CCC(=O)Nc2cc(C)on2)C(C(=O)NC2CCCC2)c2ccco2)cc1` (stereo not drawn), the “activity change, negative = inhibition” value is 8.88% (inactive).

Regarding `COc1cc(C(C)=O)ccc1OCc1cn(CC(=O)c2ccc(O)cc2)nn1`, the “activity change, negative = inhibition” value was 6.41% (inactive).

For `CS(=O)(=O)N(CC(=O)N1CCCCCC1)c1cccc(F)c1`, the “activity change, negative = inhibition” value was -22.2% (inactive).

Take `CS(=O)(=O)N(CC(=O)N1CCCC1)c1cccc(F)c1`: the “activity change, negative = inhibition” value is -28.6% (inactive).

`C#CC1(NC(=O)NCCCC)CCCCC1`: the “activity change, negative = inhibition” value is 16.7% (inactive).

With `Cc1ccc2nc(-c3ccccc3)c(Cc3cccc(Cl)c3)n2c1`, the “activity change, negative = inhibition” value was -3.52% (inactive).

Take `Fc1ccc(-c2nc3ccc(Cl)cn3c2Cc2cccc(F)c2)cc1`: the “activity change, negative = inhibition” value was 12.6% (inactive).

With `COc1ccccc1CNS(=O)(=O)c1cccs1`, the “activity change, negative = inhibition” value is 2.11% (inactive).

For the molecule `C=C(C)Cn1c(N2CCN(c3ccc(OC)cc3)CC2)nc2c1c(=O)n(C)c(=O)n2C`, the “activity change, negative = inhibition” value was -9.42% (inactive).

In the case of `Cn1cnc2c(NCc3ccco3)ncnc21`, the “activity change, negative = inhibition” value is -20.1% (inactive).

Turning to `COC(=O)c1cccc(NC(=O)CSc2nnc(COc3ccc(C#N)cc3)n2-c2ccccc2)c1`, the “activity change, negative = inhibition” value is -25.5% (inactive).

`Cc1cn(CC(=O)NCc2ccccc2)c(=O)[nH]c1=O`: the “activity change, negative = inhibition” value was 22.2% (inactive).

With `O=C1OCCOC2CCCc3oc(C4=CCCCC4)c1c32` (stereo not drawn), the “activity change, negative = inhibition” value was -23.7% (inactive).

Regarding `Cc1ccc(NS(=O)(=O)c2ccc3c(c2)N(C)CCO3)cc1`, the “activity change, negative = inhibition” value is -1.07% (inactive).

For the molecule `Cc1ccc2nc(SC(C)C(=O)N3CC(C)OC(C)C3)[nH]c2c1` (stereo not drawn), the “activity change, negative = inhibition” value is 11% (inactive).

Consider `Cc1ccccc1NS(=O)(=O)c1ccc(C(=O)NCC2CCCO2)cc1` (stereo not drawn), for which the “activity change, negative = inhibition” value was -30.8% (inactive).

As to `O=C(c1ccc(F)cc1)N1CCOCC1`, the “activity change, negative = inhibition” value is 38.5% (inactive).

Consider `O=C(CSc1ccccc1Cl)N1CCOCC1`, for which the “activity change, negative = inhibition” value was -29.6% (inactive).

Take `CCOc1ccc(C(C)C)cc1S(=O)(=O)n1ccnc1C`: the “activity change, negative = inhibition” value was -11.2% (inactive).

As to `Cc1ccc(S(=O)(=O)N(C)c2ccc(NS(C)(=O)=O)cc2)cc1`, the “activity change, negative = inhibition” value is -2.72% (inactive).
